# According to PubChem BioAssay:
# Results filed as inconclusive are left out. For some assays here: Measured potencies and affinities stand elsewhere. The source made the active and inactive calls. Unless noted, no rule for the calls is given here.
# How the values were obtained:
# [1] = antimalarial activity against Dd2 strain (AID 2302;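 active = growth inhibition above 50% at the single 2 µM test dose, taken to imply half-maximal potency below 2 µM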;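 also: 0% = DMSO untreated growth and 100% = chloroquine plus artemisinin killed control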); conditions: P. falciparum Dd2 in RBCs, LDH growth readout, 72 h; at 2 µM; stronger effect = higher value
# [2] = human hepatoma cell viability loss – ATP luminescence, cytotoxicity control for P. falciparum antimalarial project, primary screen (AID 2303;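 active = inhibition above 50%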;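 also: 0% = DMSO wells and 100% = digitonin-killed cells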); conditions: HepG2 viability, 24-48 h, at 10 µM, stronger effect = higher value
# [3] = molecular target: L-lactate dehydrogenase (Plasmodium falciparum (isolate CDC / Honduras)) (UniProt Q27743); experiment: PfLDH activity inhibition – cell lysate, 3D7 strain, counter-screen for P. falciparum growth inhibition project (AID 2304);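 also: 0% = vehicle and 100% = reference inhibitor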; conditions: P. falciparum 3D7 crude extract, LDH APAD/NBT absorbance; at 2 µM; stronger effect = higher value
# [4] = inhibition of 3D7 malaria parasite growth – strain 3D7 (AID 2306);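 also: 0% = DMSO wells and 100% = chloroquine plus artemisinin control wells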; conditions: P. falciparum 3D7 erythrocytic growth, LDH absorbance, 72 h; at 2 µM; stronger effect = higher value
# [5] = molecular target: Calcium-dependent protein kinase 1 (Plasmodium falciparum (isolate 3D7)) (UniProt P62344); experiment: PfCDPK1 kinase inhibitors, biochemical, TCAMS library (AID 1159585; cut-off not given, nearly all actives have IC50 up to about 0.98 µM;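 also: inhibitors leave more ATP so luminescence rises with inhibition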); conditions: recombinant PfCDPK1, Kinase-Glo ATP depletion luminescence
# [6] = molecular target: Plasmodium falciparum protein kinase 6 (PK6, PF3D7_1337100) (UniProt Q8IDW1); experiment: PfPK6 kinase inhibitors, biochemical, TCAMS library (AID 1159586); conditions: recombinant PfPK6, Kinase-Glo ATP depletion luminescence
# [7] = molecular target: Protein kinase 7 (PK7), Plasmodium falciparum 3D7 (PF3D7_0213400) (UniProt Q7YTF7); experiment: inhibition of Plasmodium PK7 catalytic activity – biochemical, TCAMS antimalarial set, Kinase-Glo luminescence (AID 1159587); conditions: recombinant PfPK7, Kinase-Glo ATP depletion luminescence
# [8] = molecular target: Calcium-dependent protein kinase 4 (Plasmodium falciparum (isolate 3D7)) (UniProt Q8IBS5); experiment: PfCDPK4 kinase inhibitors, biochemical, TCAMS library (AID 1159588; cut-off not given, nearly all actives have IC50 up to about 0.91 µM); conditions: recombinant PfCDPK4, Kinase-Glo ATP depletion luminescence
# [9] = viability loss with induced miR-34 in A549 – imaging, A549 dox-inducible miR-34, nuclei and caspase counts, primary screen (AID 1347080;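 active = compounds whose cell count with miR-34 switched on is under 0.7 times the count with it off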); conditions: A549 miR-34 inducible, Hoechst nuclei count, 48 h
# [10] = galactose survival enhancers in mitochondrial complex I cybrids – cell-based, galactose medium, ATP luminescence, primary screen (AID 1645843;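 active = z-score of at least 1.8 in each of two replicates, scored against plate mean and spread of sample wells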;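 also: positive z means more ATP and so rescue of galactose-driven cybrid death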); conditions: complex I mutant cybrid cells, 72 h, stronger effect = higher value
# [11] = viability loss in pontine glioma line – cell-based, SU-DIPG-XVII, MIPE5.0, CellTiter-Glo, qHTS, dose response (AID 1347060; cut-off not given, nearly all actives have AC50 up to about 26 µM;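 also: cells exposed to compound for 48 hours before viability readout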); conditions: CellTiter-Glo ATP luminescence
# [12] = viability loss in pontine glioma line – cell-based, SU-DIPG-IV, MIPE4.0, CellTiter-Glo, qHTS, dose response (AID 1347063; cut-off not given, nearly all actives have AC50 up to about 30 µM;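 also: compound exposure lasted 48 hours before the viability readout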); conditions: CellTiter-Glo ATP luminescence
# [13] = viability loss in pontine glioma line – cell-based, SU-DIPG-XIII, MIPE5.0, CellTiter-Glo, qHTS, dose response (AID 1347064; cut-off not given, nearly all actives have AC50 up to about 23 µM;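 also: cells exposed to compound for 48 hours before the viability read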); conditions: CellTiter-Glo ATP luminescence
# [14] = viability loss in pontine glioma line – cell-based, SU-DIPG-XXV, MIPE5.0, CellTiter-Glo, qHTS, dose response (AID 1347065; cut-off not given, nearly all actives have AC50 up to about 26 µM;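 also: cells exposed to compound for 48 hours before ATP readout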); conditions: CellTiter-Glo ATP luminescence
# [15] = growth inhibition of DIPG cells – cell-based, MIPE4.0 library, CellTiter-Glo luminescence, qHTS (AID 1347066; cut-off not given, nearly all actives have AC50 up to about 30 µM;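 also: cells exposed to compound for 48 hours before readout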); conditions: SU-DIPG-VI viability, CellTiter-Glo ATP luminescence
# [16] = JHH-DIPG-1 glioma cell viability, MIPE5.0 library, CellTiter-Glo luminescence, qHTS (AID 1347067; cut-off not given, nearly all actives have AC50 up to about 26 µM;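 also: cells exposed to compound for 48 hours before readout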); conditions: JHH-DIPG-1 glioma viability, CellTiter-Glo ATP luminescence
# [17] = compounds altering HSF1 focus formation in cells – imaging, Selleck Cancer Library (AID 1347162; in the data active = plate-normalised HSF1 focus index below about 0.46); conditions: human cells, HSF1 nuclear foci imaging, at 10 µM; SSMD: measured here: HSF1 foci SSMD mean; cell count: measured here: cell number; plate-normalised HSF1 focus index: stronger effect = lower value
# [18] = MELAS cybrid and Rieske KO viability enhancers – cell-based, MELAS cybrids, Rieske KO mouse fibroblasts, CellTiter-Glo, primary screen (AID 1508586;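 active = mean z-score across replicates of 1.96 or higher in either the MELAS or the Rieske mutant cell line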;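 also: z relative to plate mean and SD of compound and empty wells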); conditions: low glucose
# [19] = drug combination growth inhibition, ovarian cancer – cell-based, oncology-focused library, rucaparib conditional, profiling panel (AID 1508598;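 active = normalized viability below 100% at a tested concentration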); conditions: patient-derived ovarian cancer cells, CellTiter-Glo viability, 144 h, stronger effect = lower value
# [20] = tested on: Aerobactin synthetase IucA (Klebsiella pneumoniae); experiment: inhibition of K. pneumoniae IucA enzyme – biochemical, Tocris library, absorbance (AID 1345561); conditions: purified IucA enzyme assay, absorbance (OD) read-out; stronger effect = lower value;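 tested at 8 µM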;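 also: 100% = enzyme without compound and 0% = no enzyme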
# [21] = stronger effect = lower value, cell number ratio, induced over uninduced
# [22] = measured here: relative caspase fold change +Dox/-Dox
# [23] = measured here: total cells with miR-34 induction, stronger effect = lower value
# [24] = measured here: total cells without miR-34 induction
# Calcium-dependent protein kinase 4 (Plasmodium falciparum (isolate 3D7)), sequence (Q8IBS5 whole entry, looked up): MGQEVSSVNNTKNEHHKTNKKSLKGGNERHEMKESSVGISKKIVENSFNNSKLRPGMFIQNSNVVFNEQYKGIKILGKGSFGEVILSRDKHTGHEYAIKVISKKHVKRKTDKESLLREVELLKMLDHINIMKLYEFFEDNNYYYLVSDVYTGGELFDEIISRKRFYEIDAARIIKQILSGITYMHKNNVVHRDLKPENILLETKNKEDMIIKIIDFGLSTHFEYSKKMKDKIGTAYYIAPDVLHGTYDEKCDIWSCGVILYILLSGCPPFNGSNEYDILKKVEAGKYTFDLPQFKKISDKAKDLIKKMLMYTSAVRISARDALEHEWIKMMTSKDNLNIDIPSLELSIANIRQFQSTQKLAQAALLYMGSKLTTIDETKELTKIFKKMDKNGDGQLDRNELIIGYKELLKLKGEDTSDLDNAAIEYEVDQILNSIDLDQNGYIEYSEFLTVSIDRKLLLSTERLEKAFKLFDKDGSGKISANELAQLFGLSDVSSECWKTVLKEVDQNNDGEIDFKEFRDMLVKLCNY
# Calcium-dependent protein kinase 1 (Plasmodium falciparum (isolate 3D7)), sequence (P62344 whole entry, looked up): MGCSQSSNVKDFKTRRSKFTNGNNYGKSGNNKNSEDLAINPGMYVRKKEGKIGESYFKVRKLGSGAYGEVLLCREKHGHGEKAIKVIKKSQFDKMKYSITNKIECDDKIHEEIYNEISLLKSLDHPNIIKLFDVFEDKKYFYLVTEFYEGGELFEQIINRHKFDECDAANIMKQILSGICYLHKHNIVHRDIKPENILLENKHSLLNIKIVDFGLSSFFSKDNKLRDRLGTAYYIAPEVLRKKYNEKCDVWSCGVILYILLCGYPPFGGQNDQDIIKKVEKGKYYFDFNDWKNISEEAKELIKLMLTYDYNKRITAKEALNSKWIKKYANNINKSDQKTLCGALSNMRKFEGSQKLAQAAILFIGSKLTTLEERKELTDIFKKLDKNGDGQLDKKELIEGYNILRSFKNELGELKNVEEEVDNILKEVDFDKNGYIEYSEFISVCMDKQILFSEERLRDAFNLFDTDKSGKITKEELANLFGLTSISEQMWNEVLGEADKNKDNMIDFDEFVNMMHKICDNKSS
# Protein kinase 7 (PK7), Plasmodium falciparum 3D7 (PF3D7_0213400), sequence (Q7YTF7 1-343): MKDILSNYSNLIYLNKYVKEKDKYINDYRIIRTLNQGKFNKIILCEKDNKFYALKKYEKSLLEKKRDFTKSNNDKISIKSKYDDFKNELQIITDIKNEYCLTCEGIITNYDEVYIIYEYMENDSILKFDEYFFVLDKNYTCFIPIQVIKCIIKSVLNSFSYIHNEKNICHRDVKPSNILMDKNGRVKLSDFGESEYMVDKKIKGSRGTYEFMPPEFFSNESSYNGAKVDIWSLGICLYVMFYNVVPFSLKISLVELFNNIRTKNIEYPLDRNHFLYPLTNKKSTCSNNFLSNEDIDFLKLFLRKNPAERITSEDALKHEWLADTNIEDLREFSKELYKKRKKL
# L-lactate dehydrogenase (Plasmodium falciparum (isolate CDC / Honduras)), sequence (Q27743 whole entry, looked up): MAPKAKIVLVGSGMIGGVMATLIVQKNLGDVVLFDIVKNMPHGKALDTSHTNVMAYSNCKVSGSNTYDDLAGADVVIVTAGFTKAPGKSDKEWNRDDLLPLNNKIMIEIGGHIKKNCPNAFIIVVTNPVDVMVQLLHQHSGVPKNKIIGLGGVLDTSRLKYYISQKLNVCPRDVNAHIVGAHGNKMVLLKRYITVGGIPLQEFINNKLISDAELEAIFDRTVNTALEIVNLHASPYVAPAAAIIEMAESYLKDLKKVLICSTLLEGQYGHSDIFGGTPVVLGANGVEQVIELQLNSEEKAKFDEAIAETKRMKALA
# Plasmodium falciparum protein kinase 6 (PK6, PF3D7_1337100), sequence (Q8IDW1 1-305): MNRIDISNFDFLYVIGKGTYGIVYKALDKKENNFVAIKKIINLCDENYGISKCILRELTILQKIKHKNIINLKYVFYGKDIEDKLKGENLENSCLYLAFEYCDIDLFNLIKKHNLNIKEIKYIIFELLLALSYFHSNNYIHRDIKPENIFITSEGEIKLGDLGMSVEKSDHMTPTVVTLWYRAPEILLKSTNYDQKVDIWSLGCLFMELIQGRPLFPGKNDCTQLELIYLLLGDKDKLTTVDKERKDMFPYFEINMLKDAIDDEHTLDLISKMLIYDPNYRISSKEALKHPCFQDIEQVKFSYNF
structure (smiles),measurement,setting,value
Cc1ccc(NCc2cccc(F)c2)cc1S(=O)(=O)N[C@@H]1CCN(C#N)C1,growth inhibition,[1],83% (active)
same,inhibition,[2],13% (inactive)
same,inhibition,[3],-2% (inactive)
same,growth inhibition,[4],89% (active)
same,outcome,[5],inactive
same,outcome,[6],inactive
same,outcome,[7],inactive
same,outcome,[8],inactive
Cc1cccc2[nH]c(-c3ccc(-c4ccc(CN5CCCCC5CO)cc4)cc3)nc12 (stereo unspecified),growth inhibition,[1],76% (active)
same,inhibition,[2],32% (inactive)
same,inhibition,[3],1% (inactive)
same,growth inhibition,[4],100% (active)
same,outcome,[5],inactive
same,outcome,[6],inactive
same,outcome,[7],inactive
same,outcome,[8],inactive
CN(C)CCCSc1ccccc1NC(=O)C=Cc1ccccc1,growth inhibition,[1],-3% (inactive)
same,inhibition,[2],-4% (inactive)
same,inhibition,[3],-5% (inactive)
same,growth inhibition,[4],85% (active)
same,outcome,[5],inactive
same,outcome,[6],inactive
same,outcome,[7],inactive
same,outcome,[8],inactive
same,fold change,[9]; [21],0.957 (inactive)
same,fold change,[9]; [22],1.81
same,cell count,[9]; [23],8880
same,cell count,[9]; [24],9280
same,z-score,[10],-0.13 (inactive)
FC(F)c1nc2ccccc2n1-c1nc(N2CCOCC2)nc(N2CCOCC2)n1,growth inhibition,[1],99% (active)
same,inhibition,[2],47% (inactive)
same,inhibition,[3],-2% (inactive)
same,growth inhibition,[4],99% (active)
same,outcome,[5],inactive
same,outcome,[6],inactive
same,outcome,[7],inactive
same,outcome,[8],inactive
same,AC50,[11],742 nM (active)
same,AC50,[12],235 nM (active)
same,AC50,[13],833 nM (active)
same,AC50,[14],417 nM (active)
same,AC50,[15],3320 nM (active)
same,AC50,[16],2950 nM (active)
same,fold change,[9]; [21],0.814 (inactive)
same,fold change,[9]; [22],0.918
same,cell count,[9]; [23],1920
same,cell count,[9]; [24],2350
same,SSMD,[17],-0.274
same,cell count,[17],6850
same,plate-normalised HSF1 focus index,[17],0.994 (inactive)
same,z-score,"[18]; MELAS cybrid survival, CellTiter-Glo 48 h, stronger effect = higher value",2.99 (active)
same,z-score,"[18]; Rieske KO mouse fibroblast survival, CellTiter-Glo 72 h",-0.193
same,viability,"[19]; at 0.000305 µM, OCI-C5x cells, with rucaparib 10 µM, 100% = cells with rucaparib alone",125% (inactive)
same,viability,"[19]; at 0.000305 µM, OCI-C5x cells, without rucaparib",124% (inactive)
same,viability,"[19]; at 0.000305 µM, OCI-P5x cells, with rucaparib 20 µM, 100% = cells with rucaparib alone",88.5% (active)
same,viability,"[19]; at 0.000305 µM, OCI-P5x cells, without rucaparib",82.7% (active)
same,viability,"[19]; at 0.00122 µM, OCI-C5x cells, without rucaparib",119% (inactive)
same,viability,"[19]; at 0.00122 µM, OCI-P5x cells, with rucaparib 20 µM, 100% = cells with rucaparib alone",75.5% (active)
same,viability,"[19]; at 0.00122 µM, OCI-P5x cells, without rucaparib",34.1% (active)
same,viability,"[19]; at 0.00488 µM, OCI-C5x cells, with rucaparib 10 µM, 100% = cells with rucaparib alone",115% (inactive)
same,viability,"[19]; at 0.00488 µM, OCI-C5x cells, without rucaparib",120% (inactive)
same,viability,"[19]; at 0.00488 µM, OCI-P5x cells, with rucaparib 20 µM, 100% = cells with rucaparib alone",93.4% (active)
same,viability,"[19]; at 0.00488 µM, OCI-P5x cells, without rucaparib",97.4% (active)
same,viability,"[19]; at 0.0195 µM, OCI-C5x cells, with rucaparib 10 µM, 100% = cells with rucaparib alone",122% (inactive)
same,viability,"[19]; at 0.0195 µM, OCI-C5x cells, without rucaparib",116% (inactive)
same,viability,"[19]; at 0.0195 µM, OCI-P5x cells, with rucaparib 20 µM, 100% = cells with rucaparib alone",94.1% (active)
same,viability,"[19]; at 0.0195 µM, OCI-P5x cells, without rucaparib",90.9% (active)
same,viability,"[19]; at 0.0781 µM, OCI-C5x cells, with rucaparib 10 µM, 100% = cells with rucaparib alone",126% (inactive)
same,viability,"[19]; at 0.0781 µM, OCI-C5x cells, without rucaparib",117% (inactive)
same,viability,"[19]; at 0.0781 µM, OCI-P5x cells, with rucaparib 20 µM, 100% = cells with rucaparib alone",89.9% (active)
same,viability,"[19]; at 0.0781 µM, OCI-P5x cells, without rucaparib",93% (active)
same,viability,"[19]; at 0.313 µM, OCI-C5x cells, with rucaparib 10 µM, 100% = cells with rucaparib alone",128% (inactive)
same,viability,"[19]; at 0.313 µM, OCI-C5x cells, without rucaparib",111% (inactive)
same,viability,"[19]; at 0.313 µM, OCI-P5x cells, with rucaparib 20 µM, 100% = cells with rucaparib alone",88.2% (active)
same,viability,"[19]; at 0.313 µM, OCI-P5x cells, without rucaparib",84.5% (active)
same,viability,"[19]; at 1.25 µM, OCI-C5x cells, with rucaparib 10 µM, 100% = cells with rucaparib alone",107% (inactive)
same,viability,"[19]; at 1.25 µM, OCI-C5x cells, without rucaparib",126% (inactive)
same,viability,"[19]; at 1.25 µM, OCI-P5x cells, with rucaparib 20 µM, 100% = cells with rucaparib alone",42% (active)
same,viability,"[19]; at 1.25 µM, OCI-P5x cells, without rucaparib",62.9% (active)
same,viability,"[19]; at 5 µM, OCI-C5x cells, with rucaparib 10 µM, 100% = cells with rucaparib alone",25.2% (active)
same,viability,"[19]; at 5 µM, OCI-C5x cells, without rucaparib",45.8% (active)
same,viability,"[19]; at 5 µM, OCI-P5x cells, with rucaparib 20 µM, 100% = cells with rucaparib alone",8.53% (active)
same,viability,"[19]; at 5 µM, OCI-P5x cells, without rucaparib",15.4% (active)
O=C1C(c2ccccc2)=C(Nc2ccc(Cl)cc2)c2ccccc21,growth inhibition,[1],59% (active)
same,inhibition,[2],5% (inactive)
same,inhibition,[3],-2% (inactive)
same,growth inhibition,[4],91% (active)
same,outcome,[5],inactive
same,outcome,[6],inactive
same,outcome,[7],inactive
same,outcome,[8],inactive
CC(C)(C)c1ccc(NC(=O)c2cccc(CN3CCCN(Cc4ccc(F)cc4)CC3)c2)cc1,growth inhibition,[1],2% (inactive)
same,inhibition,[2],35% (inactive)
same,inhibition,[3],0% (inactive)
same,growth inhibition,[4],88% (active)
same,outcome,[5],inactive
same,outcome,[6],inactive
same,outcome,[7],inactive
same,outcome,[8],inactive
COc1ccc(Cl)cc1N1CCN(CCCNC(=O)c2ccc(-c3nc4cc5ccccc5cc4[nH]3)c(F)c2)CC1,growth inhibition,[1],62% (active)
same,inhibition,[2],12% (inactive)
same,inhibition,[3],-3% (inactive)
same,growth inhibition,[4],99% (active)
same,outcome,[5],inactive
same,outcome,[6],inactive
same,outcome,[7],inactive
same,outcome,[8],inactive
CCCn1c(Sc2ccc(C#N)c([N+](=O)[O-])c2)nnc1-c1cc(OC)cc(OC)c1,growth inhibition,[1],79% (active)
same,inhibition,[2],24% (inactive)
same,inhibition,[3],6% (inactive)
same,growth inhibition,[4],98% (active)
same,outcome,[5],inactive
same,outcome,[6],inactive
same,outcome,[7],inactive
same,outcome,[8],inactive
COc1ccc(-c2cccc(NC(=O)c3ccc(F)cc3)c2)cc1CNC(C)C,growth inhibition,[1],9% (inactive)
same,inhibition,[2],32% (inactive)
same,inhibition,[3],1% (inactive)
same,growth inhibition,[4],83% (active)
same,outcome,[5],inactive
same,outcome,[6],inactive
same,outcome,[7],inactive
same,outcome,[8],inactive
CS(=O)(=O)CCNCc1nc(-c2ccc3ncnc(Nc4ccc(OCc5cccc(F)c5)c(Cl)c4)c3c2)cs1,growth inhibition,[1],34% (inactive)
same,inhibition,[2],8% (inactive)
same,inhibition,[3],-3% (inactive)
same,growth inhibition,[4],98% (active)
same,outcome,[5],inactive
same,outcome,[6],inactive
same,outcome,[7],inactive
same,outcome,[8],inactive
same,remaining activity,[20],122% (inactive)
same,fold change,[9]; [21],0.987 (inactive)
same,fold change,[9]; [22],0.867
same,cell count,[9]; [23],7720
same,cell count,[9]; [24],7820
same,z-score,[10],-0.46 (inactive)
Oc1ccc(OCc2ccccn2)cc1,growth inhibition,[1],0% (inactive)
same,inhibition,[2],5% (inactive)
same,inhibition,[3],2% (inactive)
same,growth inhibition,[4],98% (active)
same,outcome,[5],inactive
same,outcome,[6],inactive
same,outcome,[7],inactive
same,outcome,[8],inactive
O=C(Nc1cccc(C(F)(F)F)c1)N1CCOC(CCN2CCC3(CCc4ccccc43)CC2)(c2ccc(Cl)c(Cl)c2)C1 (stereo unspecified),growth inhibition,[1],70% (active)
same,inhibition,[2],31% (inactive)
same,inhibition,[3],0% (inactive)
same,growth inhibition,[4],99% (active)
same,outcome,[5],inactive
same,outcome,[6],inactive
same,outcome,[7],inactive
same,outcome,[8],inactive
CC(CCCCC(=O)Nc1ccc(C(F)(F)F)cc1)NCC(O)c1cccc(Cl)c1 (stereo unspecified),growth inhibition,[1],92% (active)
same,inhibition,[2],51% (active)
same,inhibition,[3],-8% (inactive)
same,growth inhibition,[4],99% (active)
same,outcome,[5],inactive
same,outcome,[6],inactive
same,outcome,[7],inactive
same,outcome,[8],inactive
